# From PMC4336329 (PLoS ONE, 2015)
# The campaign covered roughly 310,000 compounds. About 14,000 (4.5%) showed an effect of 50% or more. The effect is printed as a negative number. The entries come from a sample that favours strong results as a whole.
# Biological target: human ether-à-go-go-related gene (hERG) potassium channel (human, UniProt Q12809)
# Experiment: primary screen, population patch clamp on CHO cells stably expressing hERG; higher = less effect of the substance
# 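Also: peak tail current of the secondary pulse compared with the same well before compound.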
# Chain of human ether-à-go-go-related gene (hERG) potassium channel (Q12809 whole entry, looked up): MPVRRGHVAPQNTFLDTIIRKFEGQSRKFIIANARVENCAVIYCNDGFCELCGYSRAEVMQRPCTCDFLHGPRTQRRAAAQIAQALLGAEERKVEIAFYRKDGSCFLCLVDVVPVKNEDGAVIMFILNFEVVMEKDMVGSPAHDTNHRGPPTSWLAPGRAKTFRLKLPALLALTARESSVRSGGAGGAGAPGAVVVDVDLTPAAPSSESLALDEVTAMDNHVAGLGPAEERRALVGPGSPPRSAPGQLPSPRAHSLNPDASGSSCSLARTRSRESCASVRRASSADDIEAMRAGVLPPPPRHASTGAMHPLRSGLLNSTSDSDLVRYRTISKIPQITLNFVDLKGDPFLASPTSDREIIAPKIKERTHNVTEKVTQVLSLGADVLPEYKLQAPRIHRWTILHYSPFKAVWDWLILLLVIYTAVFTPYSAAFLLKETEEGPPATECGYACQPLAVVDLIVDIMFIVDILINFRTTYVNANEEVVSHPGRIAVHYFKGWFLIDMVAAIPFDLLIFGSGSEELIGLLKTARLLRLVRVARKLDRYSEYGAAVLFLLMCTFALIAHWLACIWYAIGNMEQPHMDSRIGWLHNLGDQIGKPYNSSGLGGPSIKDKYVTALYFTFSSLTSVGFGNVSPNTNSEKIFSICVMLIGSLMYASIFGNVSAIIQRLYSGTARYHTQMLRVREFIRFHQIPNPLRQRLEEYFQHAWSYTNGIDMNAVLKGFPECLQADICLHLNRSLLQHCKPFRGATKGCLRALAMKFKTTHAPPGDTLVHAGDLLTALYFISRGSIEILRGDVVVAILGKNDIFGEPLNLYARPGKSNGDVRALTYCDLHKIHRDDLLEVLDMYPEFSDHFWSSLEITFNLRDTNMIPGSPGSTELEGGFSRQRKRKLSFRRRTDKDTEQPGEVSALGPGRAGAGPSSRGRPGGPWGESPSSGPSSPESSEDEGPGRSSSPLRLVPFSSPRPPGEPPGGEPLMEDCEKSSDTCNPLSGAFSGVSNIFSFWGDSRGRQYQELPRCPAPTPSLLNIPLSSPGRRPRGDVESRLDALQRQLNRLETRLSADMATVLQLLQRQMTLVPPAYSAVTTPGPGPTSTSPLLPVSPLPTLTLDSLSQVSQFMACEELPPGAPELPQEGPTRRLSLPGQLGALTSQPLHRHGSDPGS
row,Structure (SMILES),"hERG current change (%, negative = inhibition) at 10uM [%]"
1,O=C1NC(=O)/C(=C\c2ccc(OCc3cccc(C(=O)O)c3)c(Cl)c2)N1,20.1
2,COC(=O)/C(=C\C=C\c1ccccc1)NC(=O)c1ccccc1,8.85
3,CCOC(=O)C1(Cc2cccc(OC)c2)CCCN(Cc2nccn2CC)C1 (stereo not drawn),-30.8
4,CSc1cccc(NC(=O)/C=C/c2ccccc2)c1,-7.06
5,Cn1c(SCC(=O)N2CCN(Cc3ccccc3)CC2)nnc1-c1ccncc1,-2.39
6,COc1cc(/C(C)=N/N2CCN(Cc3ccc(C)cc3)CC2)ccc1O,-44.3
7,COc1ccc(/C(O)=C2\C(=O)C(=O)N(CCN(C)C)C2c2cc(OC)c(OC)c(OC)c2)c(C)c1 (stereo not drawn),3.79
8,c1ccc2c(c1)nc(Nc1ccc(N3CCCCC3)cc1)c1nncn12,-13.8
9,CC(=O)N1CCN=C1SCc1ccccc1F,12.6
10,COc1ccc(C(NC(=O)/C=C/c2ccco2)c2ccc(OC)cc2)cc1,-13.3
11,COCCOC(=O)c1c(C)oc2ccc(O)c(CN3CCC(C)CC3)c12,-29.8
12,CC(C)[C@H](NC(=O)c1ccco1)C(=O)OCC(=O)N1CC(=O)Nc2ccccc21,13.3
13,CN(Cc1ccccc1)C(=O)C1CCN(S(=O)(=O)c2ccc(-n3cnnn3)cc2)CC1,-75.2
14,CCOC(=O)C1(CCc2ccccc2)CCN(Cc2nccn2CC)CC1,-66.2
15,Cc1cc2c(NC(=O)Nc3ccc(F)cc3)cccc2nn1,8.16
16,Cc1ccc(-n2nc3c(=O)n(C(C)C(=O)NCCC4=CCCCC4)nc(C)c3c2C)cc1 (stereo not drawn),-51.4
17,C/C(=N/NC(=O)CNC(=O)c1ccco1)c1ccc(Cl)cc1,-1.47
18,O=C(NCC(=O)N1CCN(S(=O)(=O)/C=C/c2ccccc2)CC1)c1ccc(Cl)cc1,-23.1
19,O=C(Nc1ccc(Cl)c(C(F)(F)F)c1)N1CCCC(O)C1 (stereo not drawn),10.9
20,COCCn1c(-c2cccs2)csc1=Nc1cccnc1,-15.3
21,Cc1cc(N/N=C/c2ccccc2F)c2ccccc2n1,9.06
22,O=C(Cc1ccccc1)NCc1nc2ccccc2[nH]1,-6.31

row,Structure (SMILES),"hERG current change (%, negative = inhibition) at 10uM [%]"
1,O=C(COC(=O)CNC(=O)c1ccc([N+](=O)[O-])o1)Nc1ncc(C(F)(F)F)cc1Cl,-58.3
2,CCCCc1cc(=O)oc2cc(OCC(=O)N[C@@H](Cc3ccccc3)C(=O)O)ccc12,6.13
3,CC(=O)NS(=O)(=O)c1ccc(NC(=O)c2ccc(NC(=O)c3cccs3)cc2)cc1,2.48
4,CCCCOc1ccc(C(=O)N/C(=C/C=C/c2ccccc2)C(=O)NCCO)cc1,-9.18
5,O=C(COc1ccccc1)N1CCCC1,15.6
6,Cc1nn(-c2cc(N3CCCCCC3)ccc2[N+](=O)[O-])c(=O)c2ccccc12,6.02
7,O=C(NCCc1nc2ccccc2[nH]1)/C(=C/c1ccc2c(c1)OCO2)NC(=O)c1ccccc1Cl,-80.6
8,CC(=O)N(Cc1nc2sc(C)c(C)c2c(=O)[nH]1)C1CCCC1,21.8
9,CCOc1ccc(S(=O)(=O)N2CCCC(C(=O)NCc3ccco3)C2)cc1 (stereo not drawn),-4.45
10,O=C(Nc1ccc(S(=O)(=O)NCC2CCCO2)cc1)C1CC(=O)N(c2ccccc2)C1 (stereo not drawn),3.16
11,O=C(c1cc(-c2ccc(Br)cc2)on1)N1CCCC1,10.3
12,CC(c1ccccc1)C1C(C#N)=C(N)OC2=C1C(=O)CCC2 (stereo not drawn),-6.39
13,c1ccc(CNCCC(Cc2ccccc2)c2ccco2)cc1 (stereo not drawn),-54.8
14,CCN(CC)CCNC(=O)NC(=O)c1ccc(Cl)cc1,-63
15,O=C(NCCc1cnccn1)C1CCC(=O)N(Cc2ccc(Cl)cc2)C1 (stereo not drawn),2.46
16,CN(CC(=O)Nc1ccc(F)c(F)c1F)C(=O)c1ccc(-n2cncn2)c([N+](=O)[O-])c1,-40.6
17,Cc1cc(C)n(S(=O)(=O)c2cccc([N+](=O)[O-])c2)n1,3.73
18,Cn1c(C(=O)N[C@@H](Cc2ccccc2)C(=O)NCCC(=O)O)cc2cc(Cl)ccc21,0.651
19,CC(C)S(=O)(=O)C1=NSC2=NC(=O)/C(=C\c3ccc(OC(=O)c4ccco4)cc3)C(=N)N21,12.8
20,COc1ccccc1/C=C/CN1CCC(n2nccc2NC(=O)C2CC2)CC1,-59.1
21,O=C(c1ccco1)N1CCN(c2ncnc3scc(-c4ccc(F)cc4)c23)CC1,-70.2
22,CC(=O)N1CCc2cc(Br)cc(S(=O)(=O)NCCCN(C)Cc3ccccc3)c21,-38.3

row,Structure (SMILES),"hERG current change (%, negative = inhibition) at 10uM [%]"
1,Cc1cc(C)cc(NC(=S)Nc2ccccn2)c1,-8.14
2,Cn1c(CN2CCCC(C(=O)c3ccc4c(c3)OCO4)C2)nc2ccccc21 (stereo not drawn),-70.5
3,COCc1ccc(C(=O)N(C)C2CCCN(Cc3ccccc3F)C2)o1 (stereo not drawn),0.722
4,Cn1c(SCC(=O)N/N=C/C=C\c2ccco2)nc2ccccc21,-50.6
5,CC1CCN(CCNC(=S)Nc2ccc(Cl)cc2)CC1,-65.7
6,Cc1ccc(C(=O)NC2CCCN(c3ccc(C(F)(F)F)cn3)C2)cn1 (stereo not drawn),-2.75
7,O=C(CCOc1ccccc1)Nc1ccnn1C1CCN(Cc2ccc(O)cc2)CC1,-31.3
8,CCC1=Nc2cc(C(=O)NCCN3CCCC3)ccc2Sc2ccccc21,-52.1
9,Cc1ccc(S(=O)(=O)N2CCOCC2)cc1C(=O)N1CC(C)OC(C)C1 (stereo not drawn),15.1
10,Cc1ccc(-n2nc(C)c3c2OC(N)=C(C#N)C3c2ccncc2)cc1 (stereo not drawn),7.07
11,COCCNC(=O)c1cccc(OC2CCN(Cc3ccc(OC(F)F)cc3)CC2)c1,-73.5
12,CC(Cc1cnccn1)NCc1c(C(=O)N2CCCCCCC2)nc2ccc(Cl)cn12 (stereo not drawn),-12.8
13,NS(=O)(=O)c1cc(C(=O)O)cc(N2CCCC2)c1Oc1ccccc1,0.0774
14,Cc1ccc(C2CC(c3ccccc3C)n3nc(N)nc3N2)cc1 (stereo not drawn),-14.6
15,O=C(C1COc2ccccc2O1)N1CCN(Cc2ccccc2)CC1 (stereo not drawn),-7.63
16,Cc1ccc(C(=O)Nc2cc(C)c(OCC(=O)N3CCOCC3)c(C)c2)cc1,-11.3
17,COc1cccc(OCc2cc(C(=O)N3CCN(c4ccccc4O)CC3)no2)c1,4.71
18,Cc1cc(C)cc(OCC(=O)NC2CCCc3ccccc32)c1 (stereo not drawn),-1.2
19,COCc1cc(CN2CCCC(C(=O)Nc3ccc(-c4ccco4)cc3)C2)ccc1OC (stereo not drawn),-7.12
20,COc1ccc(NC(=O)CCCn2c(=O)c3sccc3n(Cc3ccccc3)c2=O)cc1,-20.8
21,CN(Cc1ccccc1)S(=O)(=O)c1ccc(Cl)c(C(=O)NCc2cccnc2)c1,-32.8
22,Cc1cc(Cl)ccc1C1=CC(=O)C[C@H](c2ccc(F)cc2)C1,15.7

row,Structure (SMILES),"hERG current change (%, negative = inhibition) at 10uM [%]"
1,CCOC(=O)C1(CCOc2ccccc2)CCN(Cc2ccncc2)CC1,-52
2,COc1ccccc1C(CNC(=O)c1cccc(NS(=O)(=O)c2ccc(C)c(F)c2)c1)N1CCCC1 (stereo not drawn),-40.9
3,Cc1[nH]nc(N2CCCCC2)c1[N+](=O)[O-],-6.37
4,O=C1CN(C(=O)c2cc3ccccc3oc2=O)C(c2ccc(F)cc2)c2cc(F)ccc2N1 (stereo not drawn),-32.1
5,Cc1noc(C)c1COC(=O)C1COc2ccccc2O1 (stereo not drawn),15.2
6,Cc1ccccc1NC(=S)N/N=C1\CC(C)(C)Oc2ccc(O)cc21,42.1
7,COc1ccc(C(=S)N2CCN(C)CC2)cc1Br,-9.51
8,Cc1cc(C)c([C@@H]2C[C@H]3CN(C4CCCC4)C(=O)[C@]34CCCN24)c(-n2cccn2)c1,-80.7
9,CN(C(=O)c1nn(C)c2c1CSc1ccccc1-2)c1ccccc1Cl,3.14
10,CSCCC(NC(=O)c1ccc([N+](=O)[O-])cc1Cl)C(=O)OC(C)C(=O)NCc1ccco1 (stereo not drawn),-61.7
11,O=C(CN(Cc1ccco1)C(=O)Cn1nnc(-c2cccs2)n1)NCC1CCCO1 (stereo not drawn),6.63
12,O=c1[nH]c(=O)n(C2CCCCC2)c(O)c1/C=N/N1CCCCC1c1cccnc1 (stereo not drawn),-13.6
13,Cc1ccc(S(=O)(=O)c2cnc(-c3ccccc3)nc2N2CCCCC2)cc1,25.7
14,O=C(CSc1nc2cc(Cl)ccc2s1)Nc1cccc(S(=O)(=O)N2CCOCC2)c1,-10.7
15,[O-][Cl+3]([O-])([O-])[O-].c1ccc(-c2cc(-c3ccccc3)[n+](-c3ccccc3)c(-c3ccccc3)c2)cc1,-71.3
16,O=C(COC(=O)/C=C/c1cccc(F)c1)Nc1ccc2[nH]c(=O)[nH]c2c1,9.96
17,N=c1c2c3c(sc2ncn1N)CCCCC3,-12.6
18,COc1ccc(/C=N/Nc2ncc(C(F)(F)F)cc2Cl)cc1OC,3
19,CCOc1ccc(S(=O)(=O)N2CCOCC2)cc1NC(=O)C1CCC1,16.3
20,CCCCN(C(=O)c1ccc(Cl)cc1)C1CC2CCC(C1)N2C.Cl (stereo not drawn),-47.4
21,CN(C)CCN(C(=O)c1ccc(S(=O)(=O)N(C)c2ccccc2)cc1)c1nc2ccc(Cl)cc2s1.Cl,-13
